This passage reports Potency results from PubChem BioAssay AID504339 (National Center for Advancing Translational Sciences (NCATS), 2011).

The structures appear in SMILES notation. “And” between values parts separate entries of the source, which are not always exact repeats. Equal entries are not always repeated. Among all 390,000 compounds or so, about 17,000 (4.4%) were called active. Where a call stands in place of a potency, no number is given. About 8% were inconclusive and are not listed. Calls follow the shape of the dose curve; as a rule, active = well fitted inhibition curve with a large enough effect; inconclusive = small, poorly fitted or top-dose-only effect; inactive = no such curve, though single readings can be large or run the other way. Only a selection was taken, and actives are over-represented in it overall.
Potency is read from the fitted curve at half-maximal effect.

This assay deals with Lysine-specific demethylase 4A (Homo sapiens) (UniProt O75164). Kind of assay: qHTS Assay for Inhibitors of JMJD2A-Tudor Domain. Also: nearly all actives have a fitted effect of over 50% in size. Conditions: AlphaScreen JMJD2A-Tudor / H3K4me3 peptide binding; series mostly up to 114 µM. (In general: In qHTS, concentration-response curves come from the screen itself.)
Chain of Lysine-specific demethylase 4A (Homo sapiens) (O75164 whole entry, looked up, the tested form may be a part): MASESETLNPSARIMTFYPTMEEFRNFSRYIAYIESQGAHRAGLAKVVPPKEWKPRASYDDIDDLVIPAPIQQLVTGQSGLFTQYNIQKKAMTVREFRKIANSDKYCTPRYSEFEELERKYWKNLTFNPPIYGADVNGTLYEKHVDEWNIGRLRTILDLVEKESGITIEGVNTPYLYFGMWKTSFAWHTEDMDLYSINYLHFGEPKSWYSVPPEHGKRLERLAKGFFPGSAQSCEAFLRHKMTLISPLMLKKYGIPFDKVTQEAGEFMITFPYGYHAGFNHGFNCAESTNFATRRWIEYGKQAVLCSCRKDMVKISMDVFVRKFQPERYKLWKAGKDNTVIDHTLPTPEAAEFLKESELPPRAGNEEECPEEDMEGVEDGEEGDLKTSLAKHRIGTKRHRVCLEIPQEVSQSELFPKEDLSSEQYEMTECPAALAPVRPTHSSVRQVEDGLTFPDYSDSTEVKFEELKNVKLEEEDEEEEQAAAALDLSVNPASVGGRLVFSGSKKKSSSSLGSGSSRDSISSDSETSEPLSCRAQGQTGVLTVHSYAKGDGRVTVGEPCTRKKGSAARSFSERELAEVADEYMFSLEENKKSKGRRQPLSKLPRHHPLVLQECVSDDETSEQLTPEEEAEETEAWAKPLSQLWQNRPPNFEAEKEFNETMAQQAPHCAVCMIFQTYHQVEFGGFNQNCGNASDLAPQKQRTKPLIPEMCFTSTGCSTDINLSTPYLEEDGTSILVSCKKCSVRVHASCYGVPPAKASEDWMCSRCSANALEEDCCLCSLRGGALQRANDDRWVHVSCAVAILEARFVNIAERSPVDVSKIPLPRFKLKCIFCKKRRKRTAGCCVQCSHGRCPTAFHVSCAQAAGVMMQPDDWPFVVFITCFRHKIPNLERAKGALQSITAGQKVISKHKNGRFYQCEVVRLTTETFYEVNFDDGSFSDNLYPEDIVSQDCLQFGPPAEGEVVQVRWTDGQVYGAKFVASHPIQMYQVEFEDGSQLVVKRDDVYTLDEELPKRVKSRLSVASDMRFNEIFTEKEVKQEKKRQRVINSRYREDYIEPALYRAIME
As to `Cc1nn(Cc2ccc(F)cc2)c(C)c1NC(=O)c1cc(CC(C)C)on1`, the Potency result is “inactive”. `COc1ccc(Cl)cc1N(C)C(=O)c1cc2c(=O)oc3ccc(C)cc3c2s1`: the Potency result was “inactive”. With `CC(C)CCN(C(=O)Nc1ccc(Cl)c(Cl)c1)C(C)c1cccs1` (stereo unspecified), the Potency result was “inactive”. For the molecule `CC(C)(C)NC(=O)CSc1nc(-c2ccc(F)cc2)cc(C(F)(F)F)n1`, the Potency entry is “inactive”. `COc1ccc(CCNS(=O)(=O)c2cc(-c3cc(C)no3)ccc2C)cc1OC`: the Potency result is “inactive”. For `CCOc1ccccc1C(=O)NCC(c1ccc(N(C)C)cc1)N1CCCC1` (stereo unspecified) the value was “inactive”; for `C=CCn1c(-c2ccc3[nH]c(C)c(C)c3c2)n[nH]c1=S`, 50.1 µM (active); for `COc1ccccc1OCc1nnc(SCC(N)=O)n1-c1ccccc1`, “inactive”.

For the molecule `O=C(CSCc1cnn(-c2ccccc2)c1-n1cccc1)NCc1ccccc1Br`, the Potency result was “inactive”. The value for `Cc1cc(=O)c2cc(C(=O)Nc3cccc(C)c3C)ccc2[nH]1` was “inactive”; that for `CC(=O)NC1CCN(CC(=O)Nc2nccs2)CC1` was 31.6 µM (active). For `O=C(O)c1n[nH]nc1-c1ccccc1` the value was 4.47 µM (active); for `CCCCSc1ncnc2c1sc1nc(N3CCOCC3)c3c(c12)CCCC3`, “inactive”; for `CCOC(=O)N1CCN(CC(=O)Nc2ccc(F)cc2)CC1`, “inactive”.

As to `COc1ccc(C/C(C)=N/NC(=O)c2ccncc2)cc1`, the Potency was 10 µM (active).

As for `Cc1ccc(NC(=O)Cn2nnc3sc4c(c3c2=O)CCC(C)C4)cc1` (stereo unspecified), the Potency result is “inactive”. For the molecule `COC(=O)c1ccccc1NC(=O)c1cnn(-c2ccc(F)cc2)c1-n1cccc1`, the Potency entry is “inactive”. The value for `COc1ccc(-c2nn(-c3ccccc3)cc2/C=C2/SC(=S)N(CCCC(=O)O)C2=O)c(C)c1` was 44.7 µM (active). The value for `COc1cccc(-n2c(=S)sc3c(=O)n(-c4ccccc4OC)c(SCC4OCCO4)nc32)c1` was “inactive”; that for `Cc1ccc(C(=O)O)cc1-c1ccc(/C=C2\SC(=O)N(CC(=O)Nc3ccc4c(c3)OCO4)C2=O)o1` was 35.5 µM (active).

As for `CCCCn1c(CNC(=O)C23CC4CC(CC(C4)C2)C3)nnc1SCC(=O)Nc1ccc(C)cc1`, the Potency result was “inactive”.

Regarding `Cc1ccc(CNC(=O)c2c(O)nc3c(C)cccn3c2=O)cc1`, the Potency entry was “inactive”.

Regarding `Cc1cc(C(=O)O)ccc1[N+](=O)[O-]`, the Potency result was “inactive”.

`COc1ccc2ncc3c(-c4ccc(C)c(C)c4)nn(CC(=O)NC4CCCC4)c3c2c1`: the Potency result was “inactive”.

For `Cc1ccc2nc(COc3cccc(NC(=O)Nc4ccc(C)c(Cl)c4)c3)cc(=O)n2c1`, the Potency entry was “inactive”.

For the molecule `Cc1ccc(NC(=O)CN2C(=O)C(c3ccc(F)cc3)=NC23CCCCCC3)c(C)c1`, the Potency result was “inactive”. Consider `CCCN1CCN(CCCNC(=O)c2ccc3nc(Cc4ccccc4)oc3c2)CC1`, for which the Potency result is “inactive”. For `COc1cc(/C=C/C(=O)OCC(=O)N2CCOCC2)ccc1OCC#N` the value was 50.1 µM (active). As to `COc1ccc(S(=O)(=O)N2CCN(c3ccc(F)cc3)CC2)cc1-c1noc(C)n1`, the Potency result was “inactive”. For `CCCCc1ccc(NC(=O)NCc2cccnc2)cc1` the value was “inactive”; for `CCOc1cc(/C=C2\C(=N)N3N=C(C)SC3=NC2=O)ccc1OCCOc1ccccc1`, “inactive”. With `COc1ccc(-c2nc3ccccc3s2)cc1NC(=O)COc1ccccc1C`, the Potency entry is “inactive”.

With `O=C(Nc1cccc(Cl)c1)c1csnn1`, the Potency entry was “inactive”. For `COc1ccc(CNC(=O)CSCc2nc(-c3ccccc3F)oc2C)cc1` the value was “inactive”.

As to `Cc1ccc2nc(-c3ccc(C)c(NC(=O)Cc4ccccc4)c3)oc2c1`, the Potency result was “inactive”.

For the molecule `O=C(NNC(=O)c1ccc(Cl)nc1)c1ccc(Br)cc1`, the Potency entry is “inactive”.

With `COc1ccc(C)cc1NC(=O)CCc1c(C)nn(-c2ccc(N3CCOCC3)nn2)c1C`, the Potency entry was “inactive”. As to `Cc1ccc(C)c(NC(=O)Cn2ccn(-c3ccc(F)cc3)c(=O)c2=O)c1`, the Potency result was “inactive”. For `Cc1cccc(OCC(O)CN2CCN(CCN3C(=O)c4cccc5cccc(c45)C3=O)CC2)c1C` (stereo unspecified) the value was 39.8 µM (active); for `CC(C)CC(=O)N1CCN(Cc2cccc(Cl)c2)CC1`, 44.7 µM (active).

Regarding `CCCC(=O)C1=C(N(C)c2ccccc2)CC(C)(C)C(C(=O)OC)C1=O` (stereo unspecified), the Potency entry is “inactive”. For `O=C(Nc1ccc2nc(SCCOc3ccccc3Cl)sc2c1)c1ccco1` the value was “inactive”; for `CCN1CCN(C(c2ccc(C)cc2)c2c(O)cc(C)n(Cc3ccco3)c2=O)CC1` (stereo unspecified), “inactive”. For `Cc1cccc(NC(=O)COc2ccc(Br)cc2C)n1` the value was “inactive”; for `Cc1cc(C(=O)OCC(=O)NCc2ccco2)c(C)n1-c1ccccc1`, 56.2 µM (active); for `CCOC(=O)c1c(NC(=O)CSc2nnc(CN3CCOCC3)n2C)sc2c1CCCC2`, “inactive”. For `Brc1ccc(OCCn2ccnc2)cc1` the value was “inactive”; for `COc1cccc(NC(=O)c2ccc3nc(CCc4ccccc4)oc3c2)c1`, “inactive”.

For `CC(=O)Nc1cccc(NC(=O)CSc2cn(CC(=O)N3CCCC3)c3ccccc23)c1`, the Potency result was “inactive”. For `CCc1ccc(S(=O)(=O)N/N=C\c2ccc([N+](=O)[O-])o2)cc1` the value was 50.1 µM (active). The value for `CC(C)n1c(-c2ccncc2)n[nH]c1=S` was 22.4 µM (active); that for `COc1cccc(-n2c(=O)c3c(C)c(C(=O)N(C)C)sc3n(Cc3cccc(C)c3)c2=O)c1` was “inactive”. For `Cc1nn(C)c(C(=O)NNC(=S)NC2CCCCC2)c1Cl` the value was “inactive”; for `CC(CNC(=O)Cn1cnc2c(OCc3ccccc3)ncnc21)c1ccccc1` (stereo unspecified), “inactive”; for `Cc1cccc(CC(=O)Nc2cccc(-c3cn4cccnc4n3)c2)c1`, “inactive”. As to `O=c1[nH]c2ccccc2n2c(-c3ccccc3)nnc12`, the Potency is 7.94 µM (active) and 5.62 µM (active). For `COc1cc(OC)c(NC(=O)Cc2ccc(-n3c(C)nc4cccnc43)cc2)cc1Cl` the value was “inactive”; for `Cc1ccc(NC(=O)c2cn3c4c(ccc(Cl)c4c2=O)OC(C)C3)cc1C` (stereo unspecified), “inactive”; for `Cc1cc(C)n2nc(SCC(=O)NC(=O)NCc3ccco3)nc2n1`, 20 µM (active).

With `COc1ccc(S(=O)(=O)Nc2ccccc2C(=O)N2CCCC2)cc1C`, the Potency entry was “inactive”. The value for `CN(Cc1ccccc1)C(=O)c1cn(C)c2ccc(S(=O)(=O)N(C)C3CCCCC3)cc2c1=O` was “inactive”; that for `COc1ccc(Cn2cc(C(=O)c3ccc(C)cc3)c(=O)c3cc(OC)c(OC)cc32)cc1` was “inactive”.

As to `Cc1c(Cl)cccc1NC(=O)c1noc2c1CCCC2`, the Potency entry was “inactive”. The value for `COCCn1c(SCC(=O)c2cc(C)ccc2C)nc2cc(C(=O)NC3CCCC3)ccc2c1=O` was “inactive”.

As for `CCOC(=O)C1CCN(CCC(=O)Nc2cccc(C)c2)CC1`, the Potency entry was “inactive”. The value for `COc1cccc(-c2nn(-c3ccccc3)cc2/C=C(\C#N)C(=O)NCCCn2ccnc2)c1` was 44.7 µM (active). The value for `O=C(Nc1nnc(Cc2ccc(Cl)cc2)s1)c1cccnc1` was “inactive”; that for `Cc1ccc(OCCCC(=O)N2CCOCC2)c(C)c1` was “inactive”. For `COc1ccc(S(=O)(=O)NCc2cccn2Cc2cccc(C)c2)cc1` the value was “inactive”; for `Cc1ccc(C)c(NC(=S)NCC(c2cccnc2)N2CCOCC2)c1` (stereo unspecified), “inactive”.

As for `COc1cccc(Nc2nc3ccccc3c3nncn23)c1`, the Potency entry was “inactive”. The value for `CC1=NOC(=O)/C1=C\c1ccccc1` was 25.1 µM (active); that for `COc1ccccc1OCCOc1ccc(/C=C2\C(=N)N3N=C(C)SC3=NC2=O)cc1` was “inactive”; that for `CN1CCN(C2(CNC(=O)COc3ccc(C(C)(C)C)cc3)CCCCC2)CC1` was “inactive”. In the case of `Cc1ccc(Cl)cc1N1CCN(C(=O)c2cccn3c(=O)c4cc(Cl)ccc4nc23)CC1`, the Potency entry was “inactive”.

In the case of `CC(C)C12CN3CC(C(C)C)(CN(C1)C3c1ccc(OCc3ccccc3)cc1)C2=O` (stereo unspecified), the Potency result is “inactive”. The value for `Cc1ccc(-c2nn(-c3ccccc3)cc2/C=C2\SC(=S)N(CCCCCC(=O)O)C2=O)o1` was 14.1 µM (active); that for `CCOc1cc2[nH]c(=S)n(CCN3CCCCC3C)c(=O)c2cc1OCC` (stereo unspecified) was “inactive”. `Cc1ccc2cccc(NC(=O)c3cccc4ccccc34)c2n1`: the Potency entry is “inactive”. Turning to `Cc1ccc(CN2C(=O)N/C(=C/c3cc(C)n(-c4ccccn4)c3C)C2=O)cc1`, the Potency entry was “inactive”. For `Cc1cc(NC(=O)CCN2CCN(Cc3ccccc3)CC2)ccc1Br` the value was “inactive”; for `COc1ccc(-c2nc3sc(CCNC(=O)C(C)(C)C)c(C)n3n2)cc1`, “inactive”; for `C/C(=N/NC(=O)c1ccn(C)n1)c1ccncc1`, “inactive”.

Turning to `O=C(CN1CCN(c2ccccn2)CC1)Nc1ccc(Br)cc1`, the Potency result was “inactive”. The value for `CC(C)c1ccc(OCC(O)Cn2cnc3ccccc32)cc1` (stereo unspecified) was “inactive”. The value for `C/C(=N\NC(=O)Cc1ccc(Cl)cc1)c1ccccn1` was 56.2 µM (active); that for `CCOc1ccc(S(=O)(=O)c2cn(Cc3ccccc3)c3ccc(OCC)cc3c2=O)cc1` was “inactive”; that for `Cc1ccc(N(CC(=O)NCc2ccc(Cl)cc2)S(=O)(=O)N(C)C)cc1` was “inactive”. The value for `Cc1nc2nc(SCC(=O)NC3CCC(C)CC3)nn2c(C)c1Cc1ccccc1Cl` (stereo unspecified) was “inactive”; that for `CCOC(=O)c1c(NC(=O)CSc2nccc(=O)[nH]2)sc(C)c1C` was “inactive”; that for `CCn1c(SCc2cccc(C(=O)O)c2)nnc1-c1ccc(Cl)cc1` was “inactive”. On to `CCCCNC(=O)C1CCC(=O)N1CCc1ccccc1` (stereo unspecified), for which the Potency result was “inactive”. For `COc1ccc(CNC(=O)CCc2c(C)nn(-c3ccc(N4CCCC4)nn3)c2C)cc1` the value was “inactive”. For `Cc1ccccc1NC(=O)Cn1c(=O)n(CCc2ccccc2)c(=O)c2ccccc21` the value was “inactive”. The value for `Cc1cc(OCC(=O)NC2CCN(C)CC2)ccc1[N+](=O)[O-]` was “inactive”; that for `O=C(NNc1ccccn1)c1ccc(Cl)nc1` was 4.47 µM (active). Consider `CC(=O)Nc1cc(C(=O)NCc2ccc(F)cc2)ccc1Sc1ccc(F)cc1`, for which the Potency result is “inactive”. As to `CC(=O)c1sc(N/N=C/c2ccc(C(C)C)cc2)nc1C`, the Potency entry is “inactive”. For `CNc1nc(Nc2ccc(C)c(Cl)c2)nc(N)c1[N+](=O)[O-]` the value was “inactive”. The value for `Cc1c(Cl)cccc1NC(=O)Cn1cc(C(=O)c2cccs2)c2ccccc21` was “inactive”; that for `Cc1cccc(C)c1-n1c(C)cc(/C=C2\C(=O)NN(c3ccccc3)C2=O)c1C` was 22.4 µM (active).
